{"source": "paper PMC4336329", "about": "(PLoS ONE, 2015)", "note": "About 14,000 (4.5%) of roughly 310,000 compounds showed an effect of 50% or more. The effect is printed as a negative number. Only a selection was taken, and strong results are over-represented in it overall.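 Note: peak tail current of the secondary pulse compared with the same well before compound.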", "data": [{"target": "human ether-à-go-go-related gene (hERG) potassium channel (human, UniProt Q12809)", "sequence (Q12809 whole entry, looked up)": "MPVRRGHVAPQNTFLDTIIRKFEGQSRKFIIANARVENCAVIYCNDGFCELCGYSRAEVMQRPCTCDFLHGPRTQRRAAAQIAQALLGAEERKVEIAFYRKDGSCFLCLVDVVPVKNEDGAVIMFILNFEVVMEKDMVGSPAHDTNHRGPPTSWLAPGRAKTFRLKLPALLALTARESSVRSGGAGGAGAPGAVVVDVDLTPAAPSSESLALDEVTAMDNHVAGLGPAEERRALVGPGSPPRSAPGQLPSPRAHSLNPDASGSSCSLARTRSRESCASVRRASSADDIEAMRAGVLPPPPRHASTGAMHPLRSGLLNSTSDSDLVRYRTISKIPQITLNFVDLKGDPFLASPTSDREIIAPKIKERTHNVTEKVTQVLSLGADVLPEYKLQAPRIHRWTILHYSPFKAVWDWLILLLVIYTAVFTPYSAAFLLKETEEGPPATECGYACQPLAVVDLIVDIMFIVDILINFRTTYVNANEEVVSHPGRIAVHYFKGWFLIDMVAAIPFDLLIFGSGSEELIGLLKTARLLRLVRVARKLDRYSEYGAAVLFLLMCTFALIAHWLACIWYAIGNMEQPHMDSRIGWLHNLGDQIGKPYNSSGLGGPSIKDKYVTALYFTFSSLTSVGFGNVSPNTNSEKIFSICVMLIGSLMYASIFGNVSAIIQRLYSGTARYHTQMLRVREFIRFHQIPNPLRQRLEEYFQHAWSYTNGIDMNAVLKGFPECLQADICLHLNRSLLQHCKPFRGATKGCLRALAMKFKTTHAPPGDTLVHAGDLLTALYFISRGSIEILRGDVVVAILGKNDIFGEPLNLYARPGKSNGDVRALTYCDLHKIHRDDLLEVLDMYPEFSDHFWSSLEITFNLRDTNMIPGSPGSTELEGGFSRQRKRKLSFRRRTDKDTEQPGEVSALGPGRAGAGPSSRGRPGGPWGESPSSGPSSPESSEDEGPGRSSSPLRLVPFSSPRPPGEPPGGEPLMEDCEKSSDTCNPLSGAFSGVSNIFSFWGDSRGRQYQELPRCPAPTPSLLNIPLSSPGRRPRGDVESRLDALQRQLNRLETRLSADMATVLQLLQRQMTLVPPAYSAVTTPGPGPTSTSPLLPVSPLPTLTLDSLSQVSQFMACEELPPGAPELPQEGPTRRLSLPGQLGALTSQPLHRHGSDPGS", "experiment": "primary screen, population patch clamp on CHO cells stably expressing hERG; higher = less effect of the substance", "units": {"hERG current change (%, negative = inhibition) at 10uM": "%"}, "values": [{"compound": "Cc1n[nH]c(=O)nc1NCc1ccccc1Cl", "hERG current change (%, negative = inhibition) at 10uM": 3.23}, {"compound": "COc1ccc(OC)c(-c2nc(CN3CCN(C(=O)c4ccco4)CC3)c(C)o2)c1", "hERG current change (%, negative = inhibition) at 10uM": -21.9}, {"compound": "Cc1ccc(CN2C(=O)N/C(=C/c3ccc(-c4ccc(C(=O)O)cc4)o3)C2=O)cc1", "hERG current change (%, negative = inhibition) at 10uM": 0.0417}, {"compound": "C/C(=N\\NC(=O)c1ccc(CN2CCOCC2)cc1)c1cccc([N+](=O)[O-])c1", "hERG current change (%, negative = inhibition) at 10uM": -19.5}, {"compound": "O=S(=O)(c1ccccc1)N(CC(O)COc1ccccc1)c1ccccc1", "note": "(stereo not drawn)", "hERG current change (%, negative = inhibition) at 10uM": -26.6}, {"compound": "CC1Cc2ccccc2N1C(=S)NC(=O)c1ccc(Cl)cc1Cl", "note": "(stereo not drawn)", "hERG current change (%, negative = inhibition) at 10uM": 4.89}, {"compound": "Cc1ccc(-c2nc3ccccc3c(C(=O)NCc3cccs3)c2C)cc1", "hERG current change (%, negative = inhibition) at 10uM": -5.33}, {"compound": "C(#Cc1ccccc1)C[N+]1(CC#Cc2ccccc2)CCCC1.[Br-]", "hERG current change (%, negative = inhibition) at 10uM": -55.5}, {"compound": "O=C(C[n+]1cc(-c2ccc(F)cc2)n2c1CCC2)Nc1nc(-c2ccccc2)cs1.[Cl-]", "hERG current change (%, negative = inhibition) at 10uM": -11.1}, {"compound": "Cc1oc2nc(SCC(=O)NC3CCCCC3)nc(N)c2c1C", "hERG current change (%, negative = inhibition) at 10uM": -14.8}, {"compound": "Cc1cc(C)cc(NC(=O)C2CCC(CNC(=O)[C@@H]3Cc4ccccc4CN3)CC2)c1", "note": "(stereo partly drawn)", "hERG current change (%, negative = inhibition) at 10uM": 0.322}, {"compound": "N=c1c(S(=O)(=O)c2ccc(Cl)cc2)cc2c(=O)n3ccccc3nc2n1Cc1cccnc1", "hERG current change (%, negative = inhibition) at 10uM": -35.5}, {"compound": "Cn1cnc([N+](=O)[O-])c1SCC(O)CCl", "note": "(stereo not drawn)", "hERG current change (%, negative = inhibition) at 10uM": 15.9}, {"compound": "CCOC(=O)C(Cc1c(F)cccc1F)(NC(C)=O)C(=O)OCC", "hERG current change (%, negative = inhibition) at 10uM": 8.41}, {"compound": "CC(OC(=O)/C=C/c1ccc2ccccc2n1)C(=O)Nc1ccc(S(N)(=O)=O)cc1", "note": "(stereo not drawn)", "hERG current change (%, negative = inhibition) at 10uM": 19.1}, {"compound": "COc1ccc(N/C=C2\\CCc3ccccc3C2=O)cc1", "hERG current change (%, negative = inhibition) at 10uM": 0.787}, {"compound": "CC(=O)Nc1ccccc1-c1nc2cc(C#N)c(C#N)cc2[nH]c1=O", "hERG current change (%, negative = inhibition) at 10uM": -4.17}, {"compound": "O=C(CN1CCN(c2ccc(Cl)cc2)CC1)Nc1ccc(F)c(F)c1", "hERG current change (%, negative = inhibition) at 10uM": -18.7}, {"compound": "CCOC(=O)CSc1nc2ccccc2c(=O)n1Cc1ccco1", "hERG current change (%, negative = inhibition) at 10uM": -18.1}, {"compound": "Cc1ccc(C)c(Cn2c(CN(C)Cc3ccccc3)nc3c2c(=O)n(C)c(=O)n3C)c1", "hERG current change (%, negative = inhibition) at 10uM": -51.3}, {"compound": "Cc1ccc(-c2nc(N/N=C/c3ccncc3)c3ccccc3n2)cc1", "hERG current change (%, negative = inhibition) at 10uM": 3.06}, {"compound": "CN(C)Cc1c(C(=O)N/N=C/c2ccncc2)nnn1-c1nonc1N", "hERG current change (%, negative = inhibition) at 10uM": 3.67}, {"compound": "CC(C(=O)Nc1nccs1)c1ccc([N+](=O)[O-])cc1", "note": "(stereo not drawn)", "hERG current change (%, negative = inhibition) at 10uM": -72}, {"compound": "CN(C)CC#CCC(O)(c1ccccc1)c1ccccc1", "hERG current change (%, negative = inhibition) at 10uM": -2.15}, {"compound": "CCN1CCN(CC(=O)Nc2ccc(Cl)c(Cl)c2)C(=O)C1=O", "hERG current change (%, negative = inhibition) at 10uM": -5.76}, {"compound": "CC(=O)Nc1ccc(S(=O)(=O)/N=C2\\SCCN2S(=O)(=O)c2ccc(NC(C)=O)cc2)cc1", "hERG current change (%, negative = inhibition) at 10uM": -5.46}, {"compound": "COc1cc2c(cc1OC)C(c1ccc(Br)cc1)N(C(=O)c1ccccc1C(=O)O)CC2", "note": "(stereo not drawn)", "hERG current change (%, negative = inhibition) at 10uM": 9.72}, {"compound": "O=C(Cc1ccc([N+](=O)[O-])cc1)OCc1ccc([N+](=O)[O-])cc1", "hERG current change (%, negative = inhibition) at 10uM": 19.2}, {"compound": "Cc1ccc(Sc2c(C)nn(C(=O)C3CC3)c2C)cc1", "hERG current change (%, negative = inhibition) at 10uM": 11.6}, {"compound": "COCC1CCCN(Cc2nc(Cc3ccccc3)no2)C1", "note": "(stereo not drawn)", "hERG current change (%, negative = inhibition) at 10uM": 11.6}, {"compound": "Cc1ccc(NC(=O)CN2CCN(Cc3ccccc3)CC2)cc1Cl", "hERG current change (%, negative = inhibition) at 10uM": -46}, {"compound": "COC(=O)CN1C(c2ccccc2)=Nc2ccc(Cl)cc2C1c1ccccc1", "note": "(stereo not drawn)", "hERG current change (%, negative = inhibition) at 10uM": -66.4}, {"compound": "COC(=O)c1ccc(C(=O)OC)c(NC(=O)C2CC2)c1", "hERG current change (%, negative = inhibition) at 10uM": -68.9}, {"compound": "CCCCCC[N+](C)(C)CC/C=C1/c2ccccc2Sc2ccc(Cl)cc21.[Br-]", "hERG current change (%, negative = inhibition) at 10uM": -75.2}, {"compound": "c1ccc(-c2cc3c(nn2)CCc2nonc2-3)cc1", "hERG current change (%, negative = inhibition) at 10uM": 0.384}, {"compound": "COc1ccc(-n2ncc3c2CC(C)(C)CC3NC(=O)c2ocnc2C)cc1", "note": "(stereo not drawn)", "hERG current change (%, negative = inhibition) at 10uM": -53.5}, {"compound": "O=C1CC(C(F)(F)C(F)(F)C(F)(F)F)=Nc2ccccc2N1", "hERG current change (%, negative = inhibition) at 10uM": -15.1}, {"compound": "O=C(c1ccc(Br)o1)N1CCN(c2ccc(F)cc2)CC1", "hERG current change (%, negative = inhibition) at 10uM": -45.6}, {"compound": "CCn1c(CNC(=O)COc2ccc(C(C)C)cc2)nnc1SCC(=O)Nc1ccccc1", "hERG current change (%, negative = inhibition) at 10uM": -54.2}, {"compound": "COc1ccccc1OC[C@H](O)CO", "hERG current change (%, negative = inhibition) at 10uM": 24}, {"compound": "Cc1ccnc(NC(=O)Cc2ccc([N+](=O)[O-])cc2)c1", "hERG current change (%, negative = inhibition) at 10uM": -12.4}, {"compound": "CC(C)(C)Nc1nc(-c2ccccn2)nc2ccccc12", "hERG current change (%, negative = inhibition) at 10uM": -69.8}, {"compound": "CC(Oc1cccc2c1OC(C)(C)C2)C(=O)O", "note": "(stereo not drawn)", "hERG current change (%, negative = inhibition) at 10uM": -5.47}, {"compound": "COc1cc(/C=C/C(=O)NCc2cccnc2)cc(OC)c1OC", "hERG current change (%, negative = inhibition) at 10uM": 0.841}, {"compound": "CCCCCCCCn1sccc1=O", "hERG current change (%, negative = inhibition) at 10uM": -33.8}]}]}
